Experimental data from PubChem BioAssay AID1159580 (chemical genetic matrix, 2015).
Where “and” joins values, the source holds several entries; their conditions need not be identical. Identical values can stand only once. About 2,000 (36%) of roughly 5,500 compounds were called active. Another 18% or so got no clear call; they are omitted. Cut-off read from the data, not from the text of the source: active = normalized growth mostly below about 0.91 (no sharp cut-off); inconclusive = no clear call, values can overlap the other calls; inactive = mostly above about 0.92. This is one part of the list.

Assay: chemical genetic growth profiling, strain panel (AID 1159580);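 note: tested at 20 µM; growth read once vehicle control cultures reached saturation at 30 °C; 1 = growth at the plate median or of vehicle wells; lower values mean less growth of the strain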
Details: S. cerevisiae deletion strains, growth OD

Measured: normalized growth

Cc1cc(C(C)(C)C)c(O)c(C)c1CC1=NCCN1
inactive: locus YAL013W, strain DEP1, stronger effect = lower value 0.986 and 1.02 | locus YAL021C, strain ccr4, stronger effect = lower value 1.01 | locus YAL026C, strain drs2, stronger effect = lower value 1 | locus YAL030W, strain snc1, stronger effect = lower value 1.01 | locus YAL040C, strain CLN3, stronger effect = lower value 1.01 | locus YBL061C, strain skt5, stronger effect = lower value 1.02 | locus YBR009C, strain hhf1, stronger effect = lower value 1.01 | locus YBR021W, strain FUR4, stronger effect = lower value 1 | locus YBR023C, strain chs3, stronger effect = lower value 1.02 | locus YBR171W, strain sec66, stronger effect = lower value 1.02 | locus YBR229C, strain ROT2, stronger effect = lower value 1 | locus YBR231C, strain swc5, stronger effect = lower value 0.998 | locus YBR279W, strain paf1, stronger effect = lower value 0.993 | locus YCL011C, strain gbp2, stronger effect = lower value 1.01 | locus YCL016C, strain dcc1, stronger effect = lower value 1.02 | locus YCL029C, strain bik1, stronger effect = lower value 1.02 | locus YCL061C, strain MRC1 (second series), stronger effect = lower value 1 | locus YCL061C, strain MRC1, stronger effect = lower value 1.01 | locus YCL069W, strain vba3, stronger effect = lower value 1 | locus YCR088W, strain abp1, stronger effect = lower value 1 | locus YDL005C, strain med2, stronger effect = lower value 0.998 | locus YDL035C, strain GPR1, stronger effect = lower value 1 | locus YDL040C, strain nat1, stronger effect = lower value 1 | locus YDL074C, strain BRE1, stronger effect = lower value 0.98 | locus YDL101C, strain DUN1, stronger effect = lower value 1 | locus YDL134C, strain PPH21, stronger effect = lower value 0.997 | locus YDL185W, strain tfp1, stronger effect = lower value 1.01 | locus YDL192W, strain arf1, stronger effect = lower value 1.02 | locus YDR001C, strain nth1, stronger effect = lower value 0.993 | locus YDR069C, strain doa4, stronger effect = lower value 1.01 | locus YDR101C, strain arx1, stronger effect = lower value 0.993 | locus YDR137W, strain rgp1, stronger effect = lower value 1.06 | locus YDR150W, strain NUM1, stronger effect = lower value 1 | locus YDR159W, strain sac3, stronger effect = lower value 0.991 | locus YDR162C, strain NBP2, stronger effect = lower value 0.991 | locus YDR195W, strain ref2 0.99 | locus YDR297W, strain sur2, stronger effect = lower value 1 | locus YDR318W, strain mcm21, stronger effect = lower value 1.01 | locus YDR334W, strain swr1, stronger effect = lower value 1.01 | locus YDR335W, strain msn5, stronger effect = lower value 1 | locus YDR363W, strain ESC2, stronger effect = lower value 1.01 | locus YDR388W, stronger effect = lower value 1 | locus YDR392W, strain spt3, stronger effect = lower value 0.954 | locus YDR502C, strain sam2, stronger effect = lower value 1 | locus YEL003W, strain gim4, stronger effect = lower value 0.981 | locus YEL037C, strain rad23, stronger effect = lower value 1 | locus YEL061C, strain CIN8 (second series), stronger effect = lower value 0.998 | locus YEL061C, strain CIN8, stronger effect = lower value 0.997 | locus YER002W, strain NOP16, stronger effect = lower value 0.998 | locus YER015W, strain faa2, stronger effect = lower value 0.998 | locus YER016W, strain bim1, stronger effect = lower value 1 | locus YER110C, stronger effect = lower value 1.02 | locus YER111C, strain swi4, stronger effect = lower value 1 | locus YER155C, strain BEM2 (second series), stronger effect = lower value 0.991 | locus YER155C, strain BEM2, stronger effect = lower value 0.996 | locus YER167W, strain BCK2, stronger effect = lower value 0.998 | locus YFR010W, strain ubp6, stronger effect = lower value 0.999 | locus YGL078C, strain dbp3, stronger effect = lower value 1.01 | locus YGL086W, strain mad1, stronger effect = lower value 1 | locus YGL167C, strain pmr1, stronger effect = lower value 1 | locus YGL173C, strain kem1, stronger effect = lower value 1.01 | locus YGL227W, strain vid30, stronger effect = lower value 1 | locus YGL240W, strain doc1, stronger effect = lower value 0.992 | locus YGL248W, strain PDE1, stronger effect = lower value 1 | locus YGL253W, strain hxk2, stronger effect = lower value 1.01 | locus YGR078C, strain PAC10, stronger effect = lower value 1 and 0.998 | locus YGR135W, strain pre9, stronger effect = lower value 1.01 | locus YGR229C, strain SMI1, stronger effect = lower value 1.01 | locus YGR252W, strain gcn5, stronger effect = lower value 0.967 | locus YHR013C, strain ard1, stronger effect = lower value 1.01 | locus YHR027C, strain rpn1, stronger effect = lower value 1.02 | locus YHR030C, strain SLT2, stronger effect = lower value 0.998 and 0.968 | locus YHR079C, strain IRE1 (second series), stronger effect = lower value 1.01 | locus YHR079C, strain IRE1, stronger effect = lower value 0.977 | locus YHR094C, strain hxt1, stronger effect = lower value 0.994 | locus YHR129C, strain ARP1, stronger effect = lower value 1.01 | locus YHR142W, strain chs7, stronger effect = lower value 0.997 | locus YHR200W, strain rpn10, stronger effect = lower value 0.994 | locus YIL066C, strain RNR3, stronger effect = lower value 1 | locus YIL073C, strain SPO22, stronger effect = lower value 1.04 | locus YIL125W, strain kgd1, stronger effect = lower value 1 | locus YIR030C, strain dcg1, stronger effect = lower value 1.01 | locus YJL092W, strain hpr5, stronger effect = lower value 1.01 | locus YJL095W, strain BCK1 (second series), stronger effect = lower value 1.01 | locus YJL095W, strain BCK1, stronger effect = lower value 1 and 0.981 | locus YJL115W, strain asf1, stronger effect = lower value 1 | locus YJL129C, strain trk1, stronger effect = lower value 0.993 | locus YJL134W, strain LCB3, stronger effect = lower value 0.997 | locus YJL154C, strain vps35, stronger effect = lower value 1 | locus YJL164C, strain tpk1, stronger effect = lower value 1 | locus YJL166W, strain qcr8, stronger effect = lower value 1.01 | locus YJL168C, strain set2, stronger effect = lower value 1.01 | locus YJL187C, strain SWE1 (second series), stronger effect = lower value 1 | locus YJL187C, strain SWE1, stronger effect = lower value 1 | locus YJR043C, strain POL32, stronger effect = lower value 0.982
